About 2,400 (1.1%) of roughly 220,000 compounds were called active.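 The calls were made as follows: active = inhibition above the campaign mean plus 3 SD over all tested compounds (cut at about 24% in these data); inactive = the rest.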 The list comes from a sample in which actives are over-represented; it also holds similar structures and randomly drawn compounds.
Experiment: reduced viability of JAK2V617F-dependent Ba/F3 cells, primary screen, JAK2V617F inhibitor project, cell-based, Ba/F3 EpoR-JAK2V617F, luminescence (AID 1446);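 also: cytokine-independent growth of Ba/F3 cells driven by EpoR plus mutant JAK2; 0% = DMSO-treated cells and 100% = JAK inhibitor I control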
Details: ATP luminescence, at 5.6 µM, active compounds read high

Structure (SMILES) | inhibition
Cc1cc(C)nc(SCC(=O)N(C)C)n1 | -5.1% (inactive)
Cc1nn(-c2ccccc2)c(NC(=O)c2cccs2)c(-c2ccc(Cl)cc2)c1=O | -2.34% (inactive)
CC(C)NC(=S)N1CCN(S(C)(=O)=O)CC1 | -5.62% (inactive)
CCCc1nc2ccccc2c(=O)n1NC(=O)c1c(O)c2ccccc2[nH]c1=O | 6.3% (inactive)
Cc1ccc(/C=N/NC(=O)COc2ccccc2-c2ccccc2)cc1 | 86.5% (active)
Cc1ccc(NC(=S)N(Cc2ccco2)C(C)c2cccs2)cc1 (stereo unspecified) | 3.37% (inactive)
Cn1nc(C(F)(F)F)cc1-c1ccc(/C=C(\C#N)C(=O)c2cccc(C(F)(F)F)c2)s1 | -2.61% (inactive)
Cc1ccc(S(=O)(=O)N(C)C2(C)CCS(=O)(=O)C2)cc1 (stereo unspecified) | -0.37% (inactive)
CCCCCCn1c(CN2CCCCC2)nc2c1c(=O)n(C)c(=O)n2C | -2.26% (inactive)
CCOC(=O)C1=C(c2ccc(OC)cc2)C(=O)c2ccccc2C1=O | 46.9% (active)
Cc1cc(Oc2ccccc2)nc(N2CCOCC2)n1 | 1.31% (inactive)
COc1ccc(Cc2nnc(N/N=C/c3ccccc3O)[nH]c2=O)cc1OC | 24.2% (active)
N#CC1(C#N)C(C(=O)C23CC4CC(CC(C4)C2)C3)C12CCOCC2 (stereo unspecified) | -2.53% (inactive)
C=CCc1cccc2cc(C(=O)Nc3ccc(NC(C)=O)cc3)c(=O)oc12 | -0.67% (inactive)
COc1ccc(CS(=O)/C(Cl)=C(/Cl)C(=O)Nc2ccc(OC)nc2)cc1 (stereo unspecified) | 101% (active)
Cc1ccc(NC(=O)CN(C)Cc2ccc(F)cc2)c([N+](=O)[O-])c1 | -2.86% (inactive)
O=C(NC1CCCCC1)c1cc(C2CC2)on1 | -4.7% (inactive)
COc1cc(/C=C2/C(=O)ON=C2C)ccc1OCc1ccccc1F | -2.39% (inactive)
Cc1ccc(S(=O)(=O)NC(=O)N2CCCC(C)(C)C2)cc1 | -3.44% (inactive)
Cn1c(SCC(=O)Nc2ccc(Cl)cc2)nc(O)cc1=O | -1.33% (inactive)
NNC(=O)c1oc2nc(-c3ccccc3)cc(-c3ccco3)c2c1N | -4.49% (inactive)
COc1ccc(C(=O)NC(=S)Nc2ccc(N3CCCC3)cc2)cc1OC | -0.26% (inactive)
CCN(CC)c1ccc(/C=N/NC(=O)c2cnccn2)c(O)c1 | 56.2% (active)
CCC(=O)N1CCCc2ccccc21 | -4.91% (inactive)
Nc1cccc(CCc2nc3ccccc3[nH]2)c1 | -1.26% (inactive)
Cc1ccc(NC(=O)C(=O)NCc2ccco2)c(C)c1 | -1.41% (inactive)
